Screening data (PubChem)
Shown are actives, neighbours in structure and some others; about 6% of the full set was active somewhere.
D3 antag: D3 dopamine receptor (human) antagonism; P35462; D3R cells, DiscoveRx beta-arrestin luminescence, antagonist mode; hits give low values; max response, negative = inhibition, %; actives 2.5% (n = 360,000); AID 652054; in the data active = max response below about -50%; inconclusive = no clear call, values can overlap the other calls; note: % is set by controls: 0 for no effect and ±100 for the full control effect
Target sequence (P35462 whole entry, looked up): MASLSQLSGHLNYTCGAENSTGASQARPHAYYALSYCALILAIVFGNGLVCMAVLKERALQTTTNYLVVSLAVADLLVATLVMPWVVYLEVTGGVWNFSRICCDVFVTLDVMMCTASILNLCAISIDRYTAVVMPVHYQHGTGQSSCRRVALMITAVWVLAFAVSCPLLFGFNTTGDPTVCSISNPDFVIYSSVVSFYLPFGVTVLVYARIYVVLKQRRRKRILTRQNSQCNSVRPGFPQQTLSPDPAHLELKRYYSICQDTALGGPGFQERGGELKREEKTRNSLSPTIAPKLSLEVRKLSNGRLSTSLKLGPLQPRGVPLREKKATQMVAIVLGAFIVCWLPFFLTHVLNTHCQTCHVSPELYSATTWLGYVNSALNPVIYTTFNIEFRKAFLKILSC
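Cells plated overnight at 1500 cells/well, then exposed to library compounds with dopamine controls for 90 minutes at 37 degrees C. DiscoveRx reagent added for 30–60 minutes at room temperature; luminescence read, quantitative HTS format.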
D1 potentiator: human D1 dopamine receptor positive modulation. P21728. HEK293 TREx D1 cells, calcium flux, dopamine EC20 potentiation. potentiation, % at 10 µM. actives 0.036% (n = 360,000). AID 504651; in the data active = potentiation above about 30%; note: 0% is about no effect
D1 ag: activates the human D1 dopamine receptor; P21728; actives 1% (n = 360,000); AID 504660; HEK293 T-REx D1 cells, calcium flux, agonist mode; activation, % at 2 µM; in the data active = activation above about 30%; note: 0% is about no effect
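Agonism was scored from calcium flux recorded over 180 s (1 read/s) after pintool compound addition, following a 10-cycle baseline. Cells were inducible force-coupled HEK293 TREx D1, plated overnight at 30 C and loaded with no-wash calcium dye.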
D3 ag: activates the human D3 dopamine receptor. P35462. D3R DiscoveRx beta-arrestin cells, luminescence, 90 min. max activation, %. actives 0.58% (n = 410,000). AID 652048; in the data active = max activation above about 30%; note: 0% is about no effect
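Agonist-mode cell screen: cells plated at 1500/well and incubated overnight at 37 °C, then exposed to library compounds for 90 min at 37 °C. Detection reagent was added for 30–60 min at room temperature, and luminescence was read.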
D1 antagonist: human D1 dopamine receptor antagonism; P21728; HEK293 TREx D1 cells, calcium flux, dopamine EC80; hits give low values; activity change, negative = inhibition, % at 10 µM; actives 3.2% (n = 360,000); AID 504652; in the data active = activity change below about -30%; note: % is set by controls: 0 for no effect and ±100 for the full control effect
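Tetracycline-induced HEK293 T-REx cells with force-coupled D1 receptor were loaded with a no-wash calcium dye. Compound was added after a 10 s baseline and read kinetically for 180 s; EC80 dopamine was then added and calcium flux followed another 180 s.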
An asterisk follows results filed as active; ? = inconclusive; · = no result shown; ! = a repeat was not active.

SMILES	D3 antag	D1 potentiator	D1 ag	D3 ag	D1 antagonist
CC1=NN(c2cccc([N+](=O)[O-])c2)C(=O)C1	13	-2	43*	6	-10
CCN(C(=O)CSc1nnc2ccccn12)c1c(N)n(Cc2ccccc2)c(=O)[nH]c1=O	10	-4	0	31*	-1
CCOC(=O)CSc1nc2nc(C)cc(C)n2n1	0	-3	-2	1	6
C#CCOCCOCCOCCNc1nc(N2CCN(C(=O)[C@H](CCCCN)n3cc([C@@H](N)C(C)CC)nn3)CC2)nc(N2CCN(C(=O)[C@H](CCCCN)n3cc([C@@H](N)CC(C)C)nn3)CC2)n1 (some centres not stated)	0	2	-5	0	-9
COc1ccc(-c2cc(C(=O)Nc3c(C)nn(Cc4ccc(C)cc4)c3C)no2)cc1OC	·	-1	3	7	0
CCn1c2c(c(=O)n3ncc(C(=O)N4CCN(c5ccc(Cl)cc5)CC4)c13)CN(Cc1ccc(OC)cc1)CC2	·	-3	10	-5	-46*
CCn1c(O)c(C=Nc2ccccc2)sc1=S	-27	4	1	-5	13
CCSc1nnc2n(-c3cccc(C)c3)c(=O)c3c4c(sc3n12)CCCC4	·	-3	-1	37*	0
CC(C)CNC(=S)NC1CC2CCC(C1)N2Cc1ccccc1 (configuration not stated)	-75*	-8	4	-28	-9
COC(=O)c1c(NS(=O)(=O)c2cccs2)sc2c1CCCC2	-57*	19	1	-4	18
O=C(O)c1ccc2c(c1)C(=O)N([C@H](Cc1ccc(-c3ccccc3)cc1)C(=O)O)C2=O	·	9	5	·	-35*
Cc1ccc(NC(=O)c2cc(S(=O)(=O)N3CCc4ccccc43)ccc2F)cc1Cl	·	2	-2	-2	-8
CCc1ccccc1NC(=O)CCn1nc(C)c2c(C)n(-c3ccccc3)nc2c1=O	·	1	-1	2	-2
O=C(CSc1nccn1Cc1ccc(F)cc1)Nc1ccc2c(c1)OCCO2	·	-6	1	-7	-10
Cc1ccsc1C(=O)N1CCCC(C)(C(=O)O)C1 (configuration not stated)	0	·	·	-7	·
CCc1cccc(NS(=O)(=O)c2csc(C(N)=O)c2)c1	20	-8	5	33*	-13
Cc1nnc(SCC(=O)Nc2sc3c(c2C#N)CCCC3)[nH]c1=O	-54*	1	0	-9	0
Cc1c(C(=O)Nc2ccc3nc(N4CCOCC4)sc3c2)oc2ccccc12	21	-3	2	13	-43*
CCOC(=O)CSc1nc2sc3c(c2c(=O)n1-c1ccc(OCC)cc1)CCN(C)C3	0	-8	30*	5	6
C#CCN(C#N)c1nc(NCC)nc(NC(C)C)n1	-6	6	3	-4	3
COc1ccc(CNC(=O)COC(=O)c2ccc(S(=O)(=O)NCc3ccco3)cc2)cc1	0	·	·	4	·
COC(=O)C1=C(C)NC(C)=C(C(=O)OC)C1c1ccccc1[N+](=O)[O-]	-105*	2	14	-83	-13
O=[S+]([O-])(c1ccc2c(c1)OCCO2)N1CCN([S+](=O)([O-])c2c(O)cc(F)cc2F)CC1	·	-10	-1	·	-48*
CCN1C(=S)SC(=O)C1=C1C=C(C)N(CCO)C(C)=C1	-21	-2	34*	-8	0
COc1ccc(/C=N/NC(=O)c2nnn(-c3nonc3N)c2-c2cccc(OC)c2)cc1	-2	14	99*	0	5
SMILES	D3 antag	D1 potentiator	D1 ag	D3 ag	D1 antagonist
Cc1ccc(C(O)c2nc3ccccc3n2C)cc1 (configuration not stated)	23	-1	10	0	2
COc1cccc(NC(=O)c2sc3nc(C)c(C(=O)Nc4ccc(C)cc4C)c(-c4sccc4C)c3c2N)c1	·	-3	3	-9	0
O=C(Nc1ccc(Cl)c(C(F)(F)F)c1)NC1CC2CCCC(C1)N2Cc1ccccc1 (configuration not stated)	-84*	-6	12	-19	-7
O=C(NCCc1nnc2ccc(N3CCCCCC3)nn12)c1ccccc1	-2	-12	41*	-10	-31*
COc1ccccc1N1CCN(C(=O)C2CCCN(S(=O)(=O)c3ccc4c(c3)oc(=O)n4C)C2)CC1 (configuration not stated)	31	-10	15	17	0
Cc1ccc(C)c(NC(=S)c2ccc3ccccc3n2)c1	9	0	4	-5	21
Cc1nn(C)c2c1c(C(F)(F)F)cc(=O)n2Cc1ccc(Br)cc1F	·	3	4	12	-2
Fc1ccccc1CNC(=S)Nc1cccc(C(F)(F)F)c1	-8	-19	25	-13	-44*
CCOC(=O)c1cnc2ccc(OCC)cc2c1N(C)Cc1ccccc1	8	0	9	68*	8
Cc1cccc(C)c1NC(=O)C1(C)CSCC(=O)N1CCc1c[nH]c2ccccc12 (configuration not stated)	8	·	·	1	·
O=C(NC(c1ccccc1)c1ccccc1)c1ccccc1	9	·	·	-6	·
Cc1cc(N2CCOCC2)nc(SCC(=O)c2ccccc2)n1	10	-3	0	10	5
Cc1ccc(NC(=O)c2cn3c4c(ccc(Cl)c4c2=O)OC(C)C3)c(C)c1 (configuration not stated)	·	1	2	-2	10
CC(=O)c1ccc(NC(=O)CO/N=C(\C)c2cccs2)cc1	-1	-1	2	-1	-36*
O=C(COC(=O)c1ccc2c(c1[N+](=O)[O-])C(=O)c1ccccc1C2=O)NC1CC1	-64*	-3	0	-9	-5
O=P(O)(O)OC(Cn1cncn1)(Cn1cncn1)c1ccc(F)cc1F	·	·	·	6	·
COc1ccc(NC(=O)/C(C#N)=C/c2c(C)nn(-c3ccc(F)cc3)c2Cl)cc1OC	18	-17	1	1	-32*
O=[N+]([O-])c1ccc(NN=Cc2ccccc2O)nc1	-4	·	·	-6	·
CCCCN1CCC(COC(=O)c2cc(Cl)c(N)c3c2OCCO3)CC1	-108*	-3	-1	-98	-9
N#CC1=C(c2ccccc2)/C(=C/c2ccccc2)OC1=O	-59*	-4	1	-11	·
CC(O)(c1ccccc1)c1nc(/C=C/c2ccccc2)cs1 (configuration not stated)	-62*	·	·	-16	·
O=C1C=C(c2ccc(CO)cc2)C[C@@H](c2ccc3c(c2)OCO3)C1	-51*	-1	1	-27	·
COc1ccc(/C=C2/SC(=S)N(c3ccc(S(=O)(=O)Nc4nccs4)cc3)C2=O)cc1	-54*	-1	2	16	-1
Cn1cccc1/C=C1/SC(=S)N(CC(=O)O)C1=O	?	-4	12	-5	-15
